# Measured values from ChEMBL document CHEMBL3988442, “University of Dundee, Small-Polar-MMV Screening Library” (2021).
# Tests used:
# [1] = target: T1, Aspartate--tRNA(Asp/Asn) ligase (Mycobacterium tuberculosis (strain ATCC 25618 / H37Rv)) (UniProt P9WFW3); experiment: Assay for Asp RNA synthetase-1 from Mycobacterium tuberculosis; type: functional; set-up: scale not given: direction of the effect not stated beside the values; conditions: 30 µM; note: in the data most compounds retested in dose-response had high values
# T1 sequence (whole entry): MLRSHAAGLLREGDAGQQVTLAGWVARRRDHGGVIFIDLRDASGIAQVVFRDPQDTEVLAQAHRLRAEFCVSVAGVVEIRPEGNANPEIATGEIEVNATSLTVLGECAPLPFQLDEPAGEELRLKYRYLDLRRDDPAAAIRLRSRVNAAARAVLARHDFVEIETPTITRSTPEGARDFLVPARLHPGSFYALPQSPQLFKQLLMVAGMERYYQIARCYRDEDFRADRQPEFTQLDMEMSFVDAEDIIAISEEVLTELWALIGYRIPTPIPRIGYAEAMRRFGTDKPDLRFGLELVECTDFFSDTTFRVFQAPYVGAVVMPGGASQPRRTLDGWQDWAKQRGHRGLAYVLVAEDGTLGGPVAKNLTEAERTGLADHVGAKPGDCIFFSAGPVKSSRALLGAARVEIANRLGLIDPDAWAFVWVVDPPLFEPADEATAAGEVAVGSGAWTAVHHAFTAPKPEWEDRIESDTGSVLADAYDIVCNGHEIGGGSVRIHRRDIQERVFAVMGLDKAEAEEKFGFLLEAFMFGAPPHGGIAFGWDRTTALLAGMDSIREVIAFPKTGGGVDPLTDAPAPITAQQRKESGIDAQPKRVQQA
# [2] = target: Shiga toxin 2 (Escherichia coli O157:H7) (UniProt P09385+P09386); experiment: E. coli 0.157:H7 Shiga Toxin SOP - stx2 screening assay; type: functional; set-up: scale not given: direction of the effect not stated beside the values; conditions: 30 µM
SMILES,Percent Effect [1] [%],Percent Effect [2] [%]
COCC1CCCN(C(=O)c2cc(Cn3ccc4ccccc43)[nH]n2)C1 (stereo not drawn),9.18,-24.9
O=C1[C@@H]2CCN(Cc3ccoc3)C[C@@H]2OCCN1c1ccccc1,-0.779,4.03
CCc1nnc(CN2CCN(C(=O)c3ccccn3)CC2)o1,-0.577,21.4
NC(=O)C1CCC(NC(=O)COc2ccc(Cl)c(Cl)c2)CC1 (stereo not drawn),3.91,-29.1
Cc1cccc(N2CC[C@@H]3CN(C(=O)c4ccco4)CCO[C@@H]3C2)n1,-0.221,1.6
O=C(c1cccnc1)N1CCc2ncnc(C3CCOC3)c2CC1 (stereo not drawn),-5.37,-9.92
COc1ncc(C2(O)CCN(Cc3cccs3)CC2)c(OC)n1,-0.868,-24.4
O=C([C@@H]1C[C@@H]2CCN(CCc3ccccc3)C[C@H]2O1)N1CCCC1,-0.868,-14.6
CCOCC1CN(S(C)(=O)=O)Cc2cnn(CC3CCOCC3)c21 (stereo not drawn),5.17,-7.39
NS(=O)(=O)CCNC(=O)c1nnn(-c2ccccc2)c1C1CC1,2.35,-12.7
Cc1cccc(CN2C[C@@H]3CN(C(=O)c4ccsc4)C[C@@H]3C2=O)c1,2.59,-27.2
COc1ncccc1C(=O)NCC1Cc2ccccc2O1 (stereo not drawn),6.18,5.65
CCn1nc2c(cc1=O)CN(Cc1nc(-c3ccccn3)no1)CC2,29,-43.5
CCCNC(=O)c1c(-n2cnnn2)sc2c1CCC2,1.26,-42
O=C(c1ccc(F)c(F)c1)N1CCCC1CN1CCCC1 (stereo not drawn),-3.65,-41.7
Cc1n[nH]c(=O)c2c(NC(=O)CN3CCOC(C)C3)oc(C)c12 (stereo not drawn),-3.61,-52.2
O=C(c1cscn1)N1C[C@H]2CCCC(OCc3cccnc3)[C@H]2C1 (stereo partly drawn),6.49,-13.5
COCCO[C@H]1CCN(C(=O)c2ccno2)[C@H]1Cc1cnn(C)c1,-3.56,-13.7
CCC(CC)c1cc(CNC(=O)N2CCCC(N(C)C)C2)on1 (stereo not drawn),-1.74,9.62
Cc1nccc(N2CCC(=O)N(Cc3ccc(F)cc3)C(C(C)C)C2)n1 (stereo not drawn),-2.67,-4.25
CC(C)c1nc2n(n1)CC(NCc1nc(-c3cccnc3)no1)CC2 (stereo not drawn),-2.88,-31.5
Cc1ccc(N2CCCC(NCc3ccncc3)C2)nn1 (stereo not drawn),0.131,-14.5
CN(C)C(=O)N1CCc2c(CNc3ncccn3)cncc2C1,0.757,-10.5
CN(C)[C@@H]1CCN(c2ncccn2)[C@H]1Cc1ccncc1,0.268,-22.4
Cc1noc(CN2Cc3ccccc3CC2c2nnc(C)o2)n1 (stereo not drawn),-2.54,-7.76

SMILES,Percent Effect [1] [%],Percent Effect [2] [%]
CC(C)(C)NC(=O)CN1CCN(C(=O)Nc2ccc(F)cc2F)CC1,-2.94,-44.1
Cn1nc(CNC(=O)c2nc3ccccc3s2)c2c1CCOC2,-0.335,1.68
Cn1cnc2c1CCN(CCCOc1ccc(C#N)cc1)C2,-4.46,-24.8
O=C(c1ccn(-c2cccc(Cl)c2)n1)N1CCN(C2CC2)CC1,-1.64,20.3
CC(=O)N1CCC(C(=O)NCCN2CCC(C)CC2)CC1,0.167,0.682
Cn1cc(CN2CCn3cc(CNC(=O)c4cccn4C)nc3C2)cn1,2.49,-19.5
Cc1cc(C(=O)NCCn2nc3ccccn3c2=O)[nH]n1,-1.59,-43.7
O=C1CC(c2cccnc2)C2(CCN(C(=O)c3ccncc3)CC2)N1 (stereo not drawn),-5.73,7.39
O=C(c1cccc2c1OCO2)N1CCCC1c1noc(C2CC2)n1 (stereo not drawn),-11.7,-15.1
COCCOc1ccc(NC(=O)C2CCCN(C(N)=O)C2)cn1 (stereo not drawn),-2.23,-2.19
NC(=O)C1CCN(C(=O)c2cccc(OCc3cscn3)c2)CC1,-1.48,-35.2
CCOC(C)c1nc(CN2CCC(CNC(C)=O)CC2)cs1 (stereo not drawn),-2.51,3.11
COCCC(=O)N1CCN(CCN(C)C)c2ncccc2C1,4.55,-25.6
Cn1cc(-c2cnc(N3CCCC3)nc2)cc1C(=O)O,-9.05,10.6
CC(NC(=O)NCc1ccc(Cl)s1)c1ccccn1 (stereo not drawn),-0.451,-14.6
CCC1CN(C(=O)c2ccccc2N2CCCC2)CCN1C(C)C (stereo not drawn),-4.91,12.2
CN(C)C(=O)CN1C[C@@H]2CC[C@H](C1)N(C(=O)CCn1cncn1)C2,1.04,-6.26
CN(C)c1cc2c(nn1)CCN(C(=O)C1Cc3ccccc3S1)C2 (stereo not drawn),1.89,-20.9
Cc1ccc(Cl)cc1N1CCC(CNC(=O)CCn2ccnc2)C1 (stereo not drawn),-2.41,-19.4
O=C1CC(N(C(=O)c2ccc3c(c2)CCC3)C2CC2)C(=O)N1 (stereo not drawn),0.714,6.53
O=C(NCCN1CCOCC1)c1cc(-c2ccc3c(c2)CCO3)n[nH]1,2.35,-67.8
Cc1occc1C(=O)N1CCCC2(CCN(CCN3CCCC3)C2=O)C1 (stereo not drawn),1.84,-29.2
CC(=O)Nc1cccc(C(=O)Nc2cnc3n2CCCC3)c1,2.26,-9.23
O=C(C1CCOC1)N1CCc2ncc(CNc3ccccn3)n2CC1 (stereo not drawn),-0.229,-21.5
O=C(C1CC=CC1)N1CCc2c(COCc3ccncc3)cncc2C1,-3.81,-51.1

SMILES,Percent Effect [1] [%],Percent Effect [2] [%]
Cc1csc(CN2CC[C@H]3C[C@H](c4nnc(C)[nH]4)O[C@@H]3C2)n1,1.94,0.515
Cc1nc(C)n(CC2CCCN(CC(=O)Nc3nncs3)C2)n1 (stereo not drawn),-4.19,25.6
CC(C)c1nccn1-c1cccc(C2CCCN2S(=O)(=O)N(C)C)n1 (stereo not drawn),8.78,0.999
CCC(NC(=O)C1CCN(S(C)(=O)=O)CC1)c1ccc(OC)c(C)c1 (stereo not drawn),-5.17,-11.6
COc1cccc(CN2CCCCCC2c2cccs2)c1O (stereo not drawn),0.335,-75.8
CS(=O)(=O)Cc1ccc(CNC(=O)c2cccnc2O)cc1,-6.68,-14.2
Cc1nn(C)c(Cl)c1C(=O)NCC(c1ccsc1)N(C)C (stereo not drawn),-6.11,-7.76
Nc1nccc(N2CCCC(CO)(CCOc3ccccc3)C2)n1 (stereo not drawn),9.3,-17.8
O=C(c1cccn2ccnc12)N1CCCN(c2cccnn2)CC1,2.1,22.9
O=C(Nc1cccnc1)[C@H]1C[C@@H]2CN(C(=O)NC3CCCC3)C[C@H]1O2,2.61,-2.93
COCCNc1nc2c(c(NCc3ccncc3)n1)CCNCC2,2.58,-12.3
CN(C)C(=O)NC[C@H]1OC[C@@H]2CCN(Cc3ccoc3)C[C@@H]21,1.28,-22.6
CC1CN(c2ccc(CNC(=O)c3ccn(C)c(=O)c3)cn2)CCO1 (stereo not drawn),-6.51,-19.6
Cn1ncc(NCc2cccc(COC(C)(C)C)c2)c(Cl)c1=O,-4.13,12
CN(C(=O)c1cccc2[nH]ncc12)C1CCN(c2ccccn2)CC1,4.76,24.8
O=C(c1ncccn1)N1C[C@H]2CCC[C@@]2(COCC2CCOCC2)C1,-6.49,-2.7
COc1ccc(CCC(=O)NC2CCC(O)CC2)cc1OC (stereo not drawn),-2.67,33
Cc1cccc(CN2C(=O)CC[C@@H]3[C@H]2CCN3CC2CCOCC2)n1,-1.51,-5.24
CCN(Cc1nc(C(C)C)no1)Cc1cccs1,0.386,-23.8
CCn1nc(C)c2ncnc(NCC(=O)N3CCOCC3)c21,-3.08,-16.4
NC(=O)c1ccc(CN2CCCC(N3CCCC3)C2)cc1 (stereo not drawn),-1.17,-4.76
CCc1ccsc1C(=O)N1CCN(CC(O)CC)CC1 (stereo not drawn),1.06,-26.4
CCc1ccc(C(=O)N2CCC(c3nncn3CC)CC2)cc1,-2.16,7.54
O=C([C@@H]1C[C@H]2[C@H](CCN2Cc2nccs2)O1)N1CCOCC1,2.29,-22.3
Cc1nc(C)n(CC2CCCN2Cc2cc(C)on2)n1 (stereo not drawn),8.96,8.12

SMILES,Percent Effect [1] [%],Percent Effect [2] [%]
Cc1nnc(C(C)NCC2(c3ccc(Cl)cc3)CCCC2)o1 (stereo not drawn),4.47,3.13
Cc1cccc(-c2noc(CN3CCCC3Cn3cccn3)n2)c1 (stereo not drawn),-8.22,28.6
Cc1cc(NC(=O)CN2CCn3c(nnc3C3CC3)C2)n(C)n1,-5.68,19.6
Cc1nn(C)c(C)c1C1CCCN1Cc1nc(-c2ccco2)oc1C (stereo not drawn),-1.54,22.6
Cc1noc(C(C)C)c1C(=O)NCc1cc(F)cc(F)c1,-4.07,14.2
COCC(=O)N1CC[C@@H]2O[C@@H](COCc3csc(C)n3)CC[C@@H]21,7.78,-9.07
CCc1nc(C2CCCN2C(=O)c2nc(C)n3ccccc23)no1 (stereo not drawn),-1.96,-2.42
CN(C)CC(=O)N1CCCC2(CCC(=O)N(CCc3c[nH]cn3)C2)C1 (stereo not drawn),0.773,-43.1
O=C(CN1CCCC(Cn2cncn2)C1)NCCOc1ccccc1 (stereo not drawn),-2.48,-0.612
CCN(CC)c1ccc(NS(=O)(=O)c2cncc(F)c2)cn1,1.66,-27.3
CC1(C(=O)N2CCOCC2)CN(Cc2ccccc2F)CCO1 (stereo not drawn),-0.309,1.31
Cc1nn(C)c2c(=O)n(CC(=O)Nc3cc(Cl)cc(Cl)c3)nnc12,-7.23,-36.8
CC(=O)N1CCC2(CCN(C(=O)c3ccc(C)c(C(F)(F)F)c3)CC2)C1,17.3,-10.7
Cc1cc(C)n(CC2CN(Cc3cscn3)CCO2)n1 (stereo not drawn),-1.81,-3.38
Cn1cc(C2COC3(CCN(C(=O)c4ccc(F)cc4)CC3)C2)cn1 (stereo not drawn),0.474,4.34
Cc1cc(C)n(CC2CCCN2C(=O)c2cnn(C)c2C2CC2)n1 (stereo not drawn),1.84,1.91
Cn1c(Cn2cccn2)nnc1C1CCCN(c2ccncc2F)C1 (stereo not drawn),-0.254,-2.56
c1coc(-c2nnc(CN3CCCC(CN4CCCCCC4)C3)o2)c1 (stereo not drawn),2.88,-14.6
Cc1nc(C)n(C2CCCN(C(=O)c3ccccc3C)C2)n1 (stereo not drawn),0.173,18.2
CS(=O)(=O)Cc1cccc(C(=O)NCC2Cc3ccccc3O2)c1 (stereo not drawn),8.39,-0.655
O=C(c1ccsc1)N1CC[C@H]2C[C@@H](c3nnc(C4CC4)o3)O[C@@H]2C1,0.51,-18.9
CC(Nc1cccc(CN2CCOC2=O)c1)C(=O)N1CCNC1=O (stereo not drawn),-0.922,-28.6
CN(C)C(=O)CC1CC2(CCN(C(=O)N(C)C)CC2)Oc2ccccc21 (stereo not drawn),1,-12.4
CC(C)CNC(=O)c1c(-n2cnnn2)sc2c1CCC2,8.87,2.02
